Among the test systems are SK-MEL-2 melanoma; EKVX NSCLC; SN12C renal; UO-31 renal; TK-10 renal; ACHN renal; CAKI-1 renal; A498 renal; MOLT-4 leukemia; SR leukemia; RPMI-8226 leukemia; OVCAR-8 ovarian; OVCAR-5 ovarian; OVCAR-4 ovarian; SK-OV-3 ovarian; IGROV1 ovarian; OVCAR-3 ovarian; HS 578T breast; NCI/ADR-RES ovarian; CCRF-CEM leukemia.
Holding throughout (assay): NCI-60 one-dose screen, 48 h (100 = growth as untreated, 0 = no growth, -100 = all killed)
Common to all, as to settings: 10 µM

This is part of a sample that, as a whole, favours compounds with a hit. Of some 83,000 tested, about 20% had one in any assay.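 96-well plates, one dose, 48 hours. Percent growth reported; active if below 10.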 A number with no mark means an inactive call. Active and inactive are the calls of the source.

On to `N#Cc1c(-c2ccc(Cl)cc2)csc1NC(=O)Nc1ccc(Cl)c(C(F)(F)F)c1`, for which the growth in the assay with SK-MEL-2 melanoma is 5.43% (active); in the assay on EKVX NSCLC, 11.9%; with SN12C renal, 14.4%; in the assay with UO-31 renal, 28.2%; with TK-10 renal it was 10.3%; with ACHN renal it was 3.38% (active). In addition, the growth in the assay with CAKI-1 renal was 13.5%; in the assay on A498 renal, 35.6%; in the assay on MOLT-4 leukemia, 1.45% (active); in the assay with SR leukemia it was -15.1% (active); in the assay on RPMI-8226 leukemia it was 1.61% (active); with OVCAR-8 ovarian, 23%. Besides, the growth in the assay on OVCAR-5 ovarian is 60.2%; in the assay with OVCAR-4 ovarian, -26.4% (active); in the assay on SK-OV-3 ovarian, 19.9%; in the assay with IGROV1 ovarian, 22.1%; in the assay on OVCAR-3 ovarian it was -19.7% (active); in the assay with HS 578T breast, 29.6%. Also, the growth in the assay on NCI/ADR-RES ovarian was 8.74% (active).
For the compound `O=C(CN1CCN(C(=O)c2ccccc2)CC1)Nc1ccccc1SCc1ccccc1`, the growth in the assay with SK-MEL-2 melanoma was 66.8%; with EKVX NSCLC, 72.3%; in the assay on SN12C renal, 77.9%; in the assay on UO-31 renal, 52.2%; with TK-10 renal it was 82.2%; in the assay with ACHN renal, 80.8%. In addition, the growth was 71.8% in the assay on CAKI-1 renal; 86.6% with A498 renal; 74.1% in the assay with MOLT-4 leukemia; 71% in the assay on SR leukemia; 68.3% with RPMI-8226 leukemia; 87.3% with OVCAR-8 ovarian. Besides, the growth in the assay on OVCAR-5 ovarian is 96.4%; in the assay on OVCAR-4 ovarian, 77.2%; in the assay on SK-OV-3 ovarian it was 89.5%; with IGROV1 ovarian, 84.2%; in the assay with OVCAR-3 ovarian, 91.5%; in the assay on HS 578T breast, 83.9%. In addition, the growth in the assay with NCI/ADR-RES ovarian is 78.4%.
Consider `C/C=C/C1=CN2C(=O)c3cc(OC4OC(C)C(NC)C(C)(O)C4O)c(C)c(O)c3N=C[C@@H]2C1` (stereo not given in full), for which the growth in the assay with SK-MEL-2 melanoma was 17.9%; with EKVX NSCLC it was -3.19% (active); in the assay with SN12C renal, 1.37% (active); with UO-31 renal, -44.5% (active); with TK-10 renal, 16.2%; in the assay with ACHN renal it was 3.15% (active). Moreover, the growth with CAKI-1 renal is 9.27% (active); with A498 renal, -83.1% (active); in the assay on CCRF-CEM leukemia, 1.22% (active); with MOLT-4 leukemia it was 2.33% (active); in the assay on SR leukemia, 0.588% (active); with RPMI-8226 leukemia, 7.45% (active). The growth with OVCAR-8 ovarian is 9.18% (active); in the assay on OVCAR-5 ovarian, -1.31% (active); in the assay with SK-OV-3 ovarian it was 1.76% (active); in the assay with IGROV1 ovarian it was -22.7% (active); in the assay with OVCAR-3 ovarian it was -4.33% (active); in the assay on HS 578T breast, -11.6% (active). Moreover, the growth with NCI/ADR-RES ovarian was -6.18% (active).
Take `COc1ccc(-c2cc(-c3ccc(Cl)cc3)nc(SCCCCCCC(=O)NO)n2)cc1OC`: the growth in the assay with SK-MEL-2 melanoma was 89.3%; in the assay on EKVX NSCLC, 51.6%; with SN12C renal, 70.6%; in the assay on UO-31 renal, 20.1%; in the assay with TK-10 renal, 61.1%; with ACHN renal, 38.1%. The growth with CAKI-1 renal is 30.3%; with A498 renal it was 67.9%; in the assay with MOLT-4 leukemia it was 16.2%; in the assay with SR leukemia it was 21.3%; with RPMI-8226 leukemia, -9.15% (active); in the assay with OVCAR-8 ovarian, 51.5%. In addition, the growth in the assay on OVCAR-5 ovarian is 56.2%; in the assay on OVCAR-4 ovarian, 70.5%; in the assay on SK-OV-3 ovarian it was 58.2%; in the assay on IGROV1 ovarian it was 35.9%; in the assay with OVCAR-3 ovarian it was 75.5%; with HS 578T breast, 63.7%. Further, the growth in the assay with NCI/ADR-RES ovarian is 20%.
With `NC1=CC(=O)C(=O)c2cccnc21`, the growth was 77.9% in the assay on SK-MEL-2 melanoma; 98.3% in the assay on EKVX NSCLC; 70% in the assay on SN12C renal; 47.8% in the assay with UO-31 renal; 113% with TK-10 renal; 60.1% in the assay on ACHN renal. Besides, the growth in the assay with CAKI-1 renal is 83.1%; in the assay on A498 renal, 92.6%; with CCRF-CEM leukemia, 82.9%; with MOLT-4 leukemia it was 106%; in the assay on SR leukemia, 86%; in the assay with RPMI-8226 leukemia, 73.8%. Besides, the growth is 76% in the assay on OVCAR-8 ovarian; 101% in the assay with OVCAR-5 ovarian; 93.9% in the assay with SK-OV-3 ovarian; 76.7% in the assay with IGROV1 ovarian; 84% in the assay with OVCAR-3 ovarian; 77.5% with HS 578T breast. In addition, in the assay on NCI/ADR-RES ovarian, the growth was 82.7%.
Take `O=C1c2ccccc2C(=O)N1CCCCNc1ccccc1`: the growth with SK-MEL-2 melanoma was 121%; in the assay with EKVX NSCLC, 127%; in the assay on SN12C renal, 50.4%; in the assay on UO-31 renal, 61.7%; in the assay on TK-10 renal, 117%; in the assay on ACHN renal, 104%. The growth in the assay with CAKI-1 renal was 101%; in the assay with A498 renal, 70.2%; in the assay with CCRF-CEM leukemia, 21.3%; with MOLT-4 leukemia it was 49.7%; with RPMI-8226 leukemia, 30.5%; in the assay with OVCAR-8 ovarian it was 101%. For the same compound, the growth with OVCAR-5 ovarian was 101%; with OVCAR-4 ovarian, 107%; in the assay on SK-OV-3 ovarian, 113%; in the assay on IGROV1 ovarian, 141%; with OVCAR-3 ovarian, 91%; with HS 578T breast, 103%. In addition, the growth in the assay with NCI/ADR-RES ovarian was 103%.
In the case of `O=C1c2ccccc2C(=O)c2c1ccc1c(=O)n(-c3ccccc3C(F)(F)F)nnc21`, the growth in the assay with SK-MEL-2 melanoma was 56.5%; in the assay with EKVX NSCLC it was 36.3%; with SN12C renal, 5.97% (active); in the assay on UO-31 renal, 22.6%; in the assay on TK-10 renal it was 54.8%; in the assay on ACHN renal, 23.6%. The growth in the assay on CAKI-1 renal was 24.3%; in the assay on A498 renal, 82%; with CCRF-CEM leukemia it was 15%; in the assay on MOLT-4 leukemia, 7.06% (active); in the assay with SR leukemia, 31.1%; in the assay on RPMI-8226 leukemia, 18%. Besides, the growth in the assay with OVCAR-5 ovarian was 34.2%; in the assay on OVCAR-4 ovarian it was 1.52% (active); with SK-OV-3 ovarian, 69.9%; with IGROV1 ovarian it was -27.9% (active); with OVCAR-3 ovarian, -17.6% (active); in the assay on HS 578T breast, 73.1%. The growth in the assay with NCI/ADR-RES ovarian was -16.4% (active).
As for `O=C(O)c1ccc(-n2cc(CNc3ccc(Cl)cc3)c(-c3ccccc3)n2)cc1`, the growth in the assay with SK-MEL-2 melanoma was 78.5%; in the assay with EKVX NSCLC, 78.1%; in the assay on SN12C renal, 94.9%; in the assay with UO-31 renal it was 82.4%; in the assay with TK-10 renal, 91.7%; in the assay on ACHN renal, 79.5%. The growth was 88.8% with CAKI-1 renal; 91.4% in the assay on A498 renal; 82.4% with MOLT-4 leukemia; 69.1% in the assay with SR leukemia; 89.1% in the assay with RPMI-8226 leukemia; 98.9% in the assay on OVCAR-8 ovarian. Also, the growth in the assay with OVCAR-5 ovarian is 103%; in the assay with OVCAR-4 ovarian, 88.3%; in the assay on SK-OV-3 ovarian it was 107%; in the assay with IGROV1 ovarian it was 92.1%; in the assay with OVCAR-3 ovarian it was 98.6%; in the assay on HS 578T breast it was 85%. Further, the growth in the assay with NCI/ADR-RES ovarian is 91.6%.
`C=CCNCCN1C(=O)c2ccc3c4c(ccc(c24)C1=O)C(=O)N(CCNCC=C)C3=O`: the growth in the assay on SK-MEL-2 melanoma is -45.9% (active); in the assay on EKVX NSCLC, -82% (active); in the assay with SN12C renal it was -78% (active); in the assay with UO-31 renal it was -58.4% (active); in the assay with TK-10 renal, -6.43% (active); with ACHN renal, -56.3% (active). Further, the growth was -64.2% (active) with CAKI-1 renal; -73.7% (active) in the assay with A498 renal; 4.83% (active) in the assay with CCRF-CEM leukemia; -18.3% (active) in the assay on MOLT-4 leukemia; -8.69% (active) in the assay on SR leukemia; 13.5% with RPMI-8226 leukemia. In addition, the growth in the assay on OVCAR-8 ovarian was -24% (active); in the assay on OVCAR-5 ovarian, -52% (active); with SK-OV-3 ovarian, -38.6% (active); in the assay with OVCAR-3 ovarian, -22.5% (active); in the assay on HS 578T breast, 1.35% (active); in the assay with NCI/ADR-RES ovarian, -12.9% (active).
Turning to `O=c1oc2c(cc1-c1ccc(F)cc1)C(O)Oc1ccccc1-2` (stereo not given), the growth was 76.1% with SK-MEL-2 melanoma; 51.2% in the assay on EKVX NSCLC; 95.4% in the assay on SN12C renal; 84.1% in the assay on UO-31 renal; 72.3% in the assay on TK-10 renal; 94.4% with ACHN renal. The growth was 74% with CAKI-1 renal; 89.5% with A498 renal; 113% in the assay with CCRF-CEM leukemia; 68.3% in the assay on MOLT-4 leukemia; 58.1% in the assay on SR leukemia; 90.8% in the assay with RPMI-8226 leukemia. Besides, the growth was 100% with OVCAR-8 ovarian; 96.2% with OVCAR-5 ovarian; 105% in the assay on SK-OV-3 ovarian; 80.4% in the assay on OVCAR-3 ovarian; 16.6% in the assay with HS 578T breast; 54.5% in the assay on NCI/ADR-RES ovarian.
In the case of `COc1cc2c(cc1NC(=O)C(F)(F)F)-c1ccc(NC(=O)C(F)(F)F)cc1C2`, the growth in the assay on SK-MEL-2 melanoma is 105%; in the assay on EKVX NSCLC it was 104%; in the assay with SN12C renal, 86.8%; in the assay with UO-31 renal, 102%; in the assay on TK-10 renal, 94.8%; with ACHN renal, 62.9%. Also, the growth with CAKI-1 renal was 96.9%; in the assay on A498 renal, 97.7%; in the assay on CCRF-CEM leukemia, 97.6%; in the assay with MOLT-4 leukemia it was 105%; with RPMI-8226 leukemia, 103%; in the assay on OVCAR-8 ovarian, 96.8%. The growth in the assay on OVCAR-5 ovarian is 99%; in the assay with SK-OV-3 ovarian, 54.7%; in the assay with IGROV1 ovarian, 103%; in the assay on OVCAR-3 ovarian it was 108%; with HS 578T breast it was 77.8%; in the assay on NCI/ADR-RES ovarian it was 93.3%.
For `Nc1c(Br)cc(Br)c2c1[nH]c(=O)c1ccccc12`, the growth is 98.6% in the assay with SK-MEL-2 melanoma; 57% in the assay on EKVX NSCLC; 80.1% in the assay on SN12C renal; 27.8% with UO-31 renal; 31.5% in the assay on TK-10 renal; 10.9% in the assay on ACHN renal. The growth was 68.6% in the assay on CAKI-1 renal; 53.8% in the assay with A498 renal; 93.2% with CCRF-CEM leukemia; 80.8% in the assay with MOLT-4 leukemia; 81.1% with SR leukemia; 96.2% in the assay on RPMI-8226 leukemia. Besides, the growth was 37.2% in the assay with OVCAR-8 ovarian; 72.8% with OVCAR-5 ovarian; 16.1% in the assay on SK-OV-3 ovarian; 58.4% with IGROV1 ovarian; 68.7% in the assay on OVCAR-3 ovarian; 30.5% in the assay with HS 578T breast. In addition, the growth with NCI/ADR-RES ovarian was 44.3%.
